D1 ag – Allosteric Agonists of the Human D1 Dopamine Receptor: qHTS; AID 504660, 2011; D(1A) dopamine receptor (Homo sapiens), P21728; hit rate 1% among 360,000; HEK293 T-REx D1 cells, calcium flux, agonist mode; activation, % at 2 µM; in the data active means activation above about 30%; further: 0% is about no effect
Target sequence (P21728 whole entry, looked up): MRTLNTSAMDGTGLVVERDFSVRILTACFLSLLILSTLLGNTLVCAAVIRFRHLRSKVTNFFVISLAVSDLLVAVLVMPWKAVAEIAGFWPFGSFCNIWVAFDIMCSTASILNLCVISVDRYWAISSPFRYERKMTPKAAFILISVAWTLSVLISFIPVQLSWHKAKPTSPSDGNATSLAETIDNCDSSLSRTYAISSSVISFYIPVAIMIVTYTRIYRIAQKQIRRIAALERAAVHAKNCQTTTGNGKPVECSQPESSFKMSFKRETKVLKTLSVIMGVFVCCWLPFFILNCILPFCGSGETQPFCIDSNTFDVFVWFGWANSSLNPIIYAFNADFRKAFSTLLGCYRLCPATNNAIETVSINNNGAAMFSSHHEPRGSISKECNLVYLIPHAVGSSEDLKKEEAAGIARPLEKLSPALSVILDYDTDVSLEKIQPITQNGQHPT
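Tetracycline-induced HEK293 TREx D1 cells, force-coupled to calcium signalling, were dye-loaded with a no-wash calcium kit. Compound was pin-added after a 10 s baseline. Fluorescence was read kinetically at 1 cycle/s for 180 s, with calcium rises flagged as agonism.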
D1 antagonist – Antagonist of Human D 1 Dopamine Receptor: qHTS | activity change, negative = inhibition, % at 10 µM | hit rate 3.2% among 360,000 | HEK293 TREx D1 cells, calcium flux, dopamine EC80; stronger effect = lower value | AID 504652, 2011 | D(1A) dopamine receptor (Homo sapiens), P21728; in the data active means activity change below about -30%; further: on the % scale 0 is the no-effect control and ±100 the full control effect
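Allosteric or orthosteric antagonism assessed as attenuation of the calcium response to EC80 dopamine, added 180 s after compound, in induced HEK293 Trex D1 cells loaded with no-wash calcium dye.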
DRD3 agonist – qHTS of D3 Dopamine Receptor Agonist: qHTS | D(3) dopamine receptor (Homo sapiens), P35462 | D3R DiscoveRx beta-arrestin cells, luminescence, 90 min | max activation, % | hit rate 0.58% among 410,000 | AID 652048, 2013; in the data active means max activation above about 30%; further: 0% is about no effect
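Agonist mode: compounds and dopamine controls were applied to plated cells for 90 min at 37 degrees C after an overnight attachment at 1500 cells/well. Luminescent read-out followed 30 - 60 minutes at room temperature with DiscoveRx detection reagent.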
D3 antag – qHTS of D3 Dopamine Receptor Antagonist: qHTS | AID 652054, 2013 | max response, negative = inhibition, % | hit rate 2.5% among 360,000 | D(3) dopamine receptor (Homo sapiens), P35462 | D3R cells, DiscoveRx beta-arrestin luminescence, antagonist mode; stronger effect = lower value; in the data active means max response below about -50%; inconclusive means no clear call, values can overlap the other calls; further: on the % scale 0 is the no-effect control and ±100 the full control effect
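Cells plated overnight at 1500 cells/well, then exposed to library compounds with dopamine controls for 90 minutes at 37 degrees C. DiscoveRx reagent added for 30–60 minutes at room temperature; luminescence read, quantitative HTS format.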
D1 PAM – Potentiators of Human D1 Dopamine Receptor: qHTS. D(1A) dopamine receptor (Homo sapiens), P21728. HEK293 TREx D1 cells, calcium flux, dopamine EC20 potentiation. potentiation, % at 10 µM. hit rate 0.036% among 360,000; in the data active means potentiation above about 30%; further: 0% is about no effect
* = called active by the depositor; ? = inconclusive; . = not tested or not shown; ! = not active in a repeat. Only some compounds are listed: those with a hit (about 6.1% of all), similar ones and a draw of the others.

SMILES	D1 ag	D1 antagonist	DRD3 agonist	D3 antag	D1 PAM
Cc1cc2oc(=O)cc(CN3CCC(C)CC3)c2cc1C	-0.1	-14.1	-12.2	-71.5*	0.6
Cc1cccc(C)c1NC(=O)c1nc(SC(C)C)ncc1Cl	-0.4	17.6	45.2*	.	2.5
C#CCOCCOCCOCCNc1nc(N2CCN(C(=O)CCCCCCCCCCNC(=O)[C@H]([C@@H](C)CC)n3cc(CCCCN=C(N)N)nn3)CC2)nc(N2CCN(C(=O)CCCCCCCCCCNC(=O)[C@H](CCCN=C(N)N)n3cc(C[C@@H](C)CC)nn3)CC2)n1	2.0	18.4	.	.	-10.1
COCCN1C(=O)N[C@@H](c2cccs2)C(C(C)=O)=C1C	.	.	35.3*	-16.6	.
Cc1c(CCNC(=O)c2ccco2)sc2nc(-c3ccc(F)cc3)nn12	8.1	.	7.1	.	-3.2
COc1ccc(Cl)cc1NC(=O)NCc1ccc2c(c1)OCO2	10.2	-32.7*	-17.4	-12.3	-10.8
O=C(/C=C/c1ccco1)Nc1ccc(-c2nc3ccccc3[nH]2)cc1	1.0	-29.6	3.3	-22.2	-6.3
C/C=C/c1ccc(OCC(O)CNCCc2ccc(OC)cc2)c(OC)c1 (stereo unspecified)	14.4	9.8	-9.1	-4.3	-5.7
O=C(Cn1ncc2c3ccccc3n(Cc3cccc(Cl)c3)c2c1=O)NCCCN1CCCCC1	6.4	4.3	-10.2	.	-3.1
COc1cccc(/C=C(\C#N)C(=O)Nc2ccc(NC(C)=O)cc2)c1OC	-1.5	27.0	-9.6	.	5.0
Cc1ccc(CNC(=O)CSCc2ccccc2)cc1	3.2	-14.8	0.6	4.7	-4.9
CCC[C@@H](CN1CCC[C@H]1CN1C(N)=NC[C@H]1CC(C)C)N1C[C@@H]([C@H](C)CC)N(CCc2ccc(Cl)c(Cl)c2)C1=N	.	.	-36.7	?	.
COC(=O)CN1C(=O)C(C)(C)c2cc(S(=O)(=O)Nc3ccc(C(C)C)cc3)ccc21	16.7	-1.5	4.4	.	-4.0
CC1CCN(CC(O)COc2ccc(OCC(O)CN3CCC(C)CC3)cc2)CC1 (stereo unspecified)	1.7	0.4	-3.5	45.2	-3.8
Cc1nn(Cc2ccccc2Cl)c2sc(C(=O)Nc3nccs3)cc12	0.7	-20.1	31.8*	-9.1	-1.8
c1ccc(CC[C@@H]2CC[C@@H](CCc3ccccc3)N2)cc1	14.5	.	-13.7	-87.8*	-1.4
CCN1CCN(c2ncc(C(=O)N3CCCc4ccccc43)c3ccccc23)CC1	6.4	-28.5	3.8	-68.8*	1.8
CCN(CC)CCNC(=O)CCCCn1c(=S)[nH]c2c([nH]c3ccc(OC)cc32)c1=O	4.3	-11.1	-75.4	-55.9*	-3.1
CC1(c2nc3ccccc3[nH]2)c2ccccc2C(=O)N1Cc1ccccc1 (stereo unspecified)	.	.	-7.1	-55.3*	.
CCOc1ccc(C(Nc2cccnc2)c2cc(Cl)c3cccnc3c2O)cc1 (stereo unspecified)	15.2	-4.2	8.1	-58.1*	4.3
COc1ccc(CCNCC(O)Cn2c3ccccc3c3ccccc32)cc1OC (stereo unspecified)	55.3*	-18.9	-9.7	1.2	-4.8
CSC1=NSC2=NC(=O)/C(=C/c3coc4ccc(O)cc4c3=O)C(=N)N12	168.0*	1.0	5.5	29.6	2.7
COc1ccc(OC)c(-c2noc(N3CCN(c4cc(C)ccc4C)CC3)n2)c1	-1.6	-9.3	4.3	.	0.5
CC1CCCN(CCOCCOc2ccc(Cl)cc2Br)C1 (stereo unspecified)	27.7	-26.5	-53.0	-99.6*	-9.2
O=C(CSc1nnc(-c2cccnc2)n1-c1ccccc1)Nc1ccc2c(c1)OCO2	0.4	-60.6*	13.1	-15.2	-4.0
SMILES	D1 ag	D1 antagonist	DRD3 agonist	D3 antag	D1 PAM
Cc1c(C(=O)N2CCCC2)oc2c1-c1nn(CC(=O)NCc3cccc(Br)c3)cc1CC2	0.3	-11.7	7.7	.	0.1
CC(=O)C1=C(C)N(Cc2ccccc2)C(=O)N[C@H]1CCc1ccccc1	15.6	-30.7*	12.8	-14.2	-3.1
CCOC(=O)c1ccccc1NC(=O)CSc1ccc(-c2sc(-c3ccccc3)nc2C)nn1	3.7	2.4	7.8	.	0.3
O=C(c1ccccc1)N1CCN(CC(O)COC2CCCCC2)CC1 (stereo unspecified)	1.4	-10.1	-7.1	?	-1.9
CCOC(=O)C1(CCOC)CCN(Cc2ccncc2)CC1	2.5	2.0	-2.8	8.6	-4.0
Cc1ccc(OCCCCCCN2CCNCC2)c(Br)c1	.	.	-14.1	-4.5	.
COc1ccc(-c2cc(C(=O)N3CC4(C)CC3CC(C)(C)C4)no2)cc1 (stereo unspecified)	0.8	-32.7*	-12.0	-27.0	-6.8
CC(C)OP(=O)(c1ccc(N(C)C)cc1)C(Nc1ccccc1)c1ccccc1 (stereo unspecified)	-0.6	-39.9*	3.2	2.3	-16.8
CC(C)[C@H](NC(=O)[C@@H]1Cc2c([nH]c3ccccc23)C2c3ccccc3C(=O)N21)C(=O)N1CCC[C@@H]1C(=O)O (stereo partly specified)	0.9	-3.9	40.1*	29.2	2.9
COc1cc(NC(=O)c2ccc3c(c2)OCO3)c2ncccc2c1	1.7	-30.7*	2.3	14.2	3.1
COc1ccc(-n2c(-c3ccco3)nc3c(cnn3-c3ccccc3C)c2=O)cc1	2.1	-30.4*!	5.3	0.5	-8.6
Cc1ccc(CN2CCC(CNC(=O)c3ccc(NC(=O)C4=CSCCO4)cc3)CC2)cc1	11.0	-30.0*	-10.4	4.3	-6.2
CN1C(CC(=O)c2ccccc2)CCCC1CC(O)c1ccccc1 (stereo unspecified)	2.7	-17.4	-45.9	-80.5*	-2.9
O=C(N/N=C/c1cccs1)C(=O)Nc1cccc(Cl)c1	13.8	-66.5*	0.6	9.0	-4.4
COc1ccc(C(=O)/C(C#N)=N/Nc2ccc([N+](=O)[O-])cc2)cc1	25.7	-38.8*	-10.6	?	-3.6
COCCn1c(C)cc(C(=O)CSc2nc3ccccc3c(=O)n2Cc2ccco2)c1C	1.7	0.8	43.4*	16.2	0.2
CCOc1ccc(-n2c(SCC(=O)Nc3cc(C)ccc3C)nc3c([nH]c4ccccc43)c2=O)cc1	2.0	5.0	-9.0	.	-3.1
CN(CC(=O)Nc1ccc(F)cc1)CC(=O)N(C)C1(C#N)CCCCC1	1.2	-5.2	4.9	-17.6	-1.6
Cc1ccc2c(c1)C1CN(C)CCC1N2S(=O)(=O)c1cccc(C(F)(F)F)c1 (stereo unspecified)	7.7	-14.1	-6.2	-3.3	-16.8
COc1cc(NC(=O)c2c(C)nn(-c3ccc(F)cc3)c2-n2cccc2)cc(OC)c1	5.5	0.2	5.0	.	-1.1
COc1ccc(C(=O)/C=C/c2cn(CC(O)CN3CCN(C)CC3)c3ccccc23)cc1OC (stereo unspecified)	7.7	20.3	-4.2	4.6	-5.0
